High-throughput results deposited in PubChem by National Center for Advancing Translational Sciences (NCATS).
miR-21 reporter: qHTS Assay for Modulators of miRNAs and/orActivators of miR-21; 340,000 tested, under 10 active; HeLa miR-21 FLuc reporter, luciferase, 48 h; Potency, µM (top dose mostly 38.3 µM), most hits filed as activators;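 further: miR-21 action dims this reporter so a rising signal means less miR-21 action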
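Compounds were titrated across several concentrations (up to approximately 40 uM) and incubated 48 hours with HeLa miR-21-FLuc reporter cells (miR-21 target sequence downstream of FLuc, endogenous miR-21). Readout was firefly luciferase luminescence after lytic detection reagent.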
uPA generation: qHTS for Inhibitors of Cell Surface uPA Generation | cell surface uPA generation assay, qHTS | Potency, µM (top dose mostly 38.3 µM), usual class: inhibitors | hit rate 0.31% among 330,000; active means well fitted inhibition curve with a large enough effect; inconclusive means small, poorly fitted or top-dose-only effect; inactive means no such curve, though single readings can be large or run the other way; tested in mouse RAW 264.7 cells; further: nearly all actives have a fitted effect of over 55% in size
DT40 TDP1 CPT: qHTS for Inhibitors of human tyrosyl-DNA phosphodiesterase 1 (TDP1): qHTS in cells in presence of CPT. chicken DT40 Tdp1-/-;hTDP1 cells + 20 nM CPT, ATP luminescence, 48 h. AID 686979, 2013. hit rate 12% among 420,000. Potency, µM (doses to about 46.2 µM), hits mostly inhibitors; further: nearly all actives have a fitted effect of over 55% in size
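Chicken DT40 Tdp1-/- cells stably complemented with human TDP1 were seeded at 400 cells/well in medium containing 20 nM camptothecin, exposed to pin-transferred compounds, and grown at 37 °C for at least 48 hr. Viability was read as ATP luminescence.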
TDP1 block: qHTS Assay for Inhibitors of Tyrosyl-DNA Phosphodiesterase (TDP1). Potency, µM (series often up to 130 µM), hits mostly inhibitors. recombinant TDP1, AlphaScreen DNA substrate cleavage. AID 485290, 2010. hit rate 0.28% among 350,000; further: nearly all actives have a fitted effect of over 40% in size
Target sequence (Q9NUW8 whole entry, looked up): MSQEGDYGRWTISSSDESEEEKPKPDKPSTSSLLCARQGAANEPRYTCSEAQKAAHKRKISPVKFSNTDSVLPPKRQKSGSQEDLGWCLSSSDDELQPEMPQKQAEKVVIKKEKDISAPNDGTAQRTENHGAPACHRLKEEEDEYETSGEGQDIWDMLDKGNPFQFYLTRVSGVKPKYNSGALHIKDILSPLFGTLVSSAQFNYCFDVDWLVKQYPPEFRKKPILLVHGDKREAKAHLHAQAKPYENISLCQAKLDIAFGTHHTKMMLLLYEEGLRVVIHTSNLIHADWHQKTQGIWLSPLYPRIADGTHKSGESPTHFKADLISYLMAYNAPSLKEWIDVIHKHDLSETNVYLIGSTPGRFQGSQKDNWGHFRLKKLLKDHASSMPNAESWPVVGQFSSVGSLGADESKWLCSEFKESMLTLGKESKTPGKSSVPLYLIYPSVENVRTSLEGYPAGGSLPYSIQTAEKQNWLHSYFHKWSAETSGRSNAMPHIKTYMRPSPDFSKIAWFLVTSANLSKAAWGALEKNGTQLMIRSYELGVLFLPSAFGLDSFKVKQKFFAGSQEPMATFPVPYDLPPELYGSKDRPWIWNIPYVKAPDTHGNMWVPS
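Enzyme-compound mixtures sat 15 min at room temperature, followed by a 5 min reaction with 15 nM final substrate and 10 min with AlphaScreen beads. Recombinant human Tdp1 was used at 1 nM final.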
DT40 TDP1 no CPT: qHTS for Inhibitors of human tyrosyl-DNA phosphodiesterase 1 (TDP1): qHTS in cells in absence of CPT; DT40 Tdp1-/- hTDP1 cells, no CPT, ATP luminescence, 48 h; Potency, µM (top dose mostly 46.2 µM), usual class: inhibitors; hit rate 15% among 420,000; AID 686978, 2013; further: nearly all actives have a fitted effect of over 55% in size
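A cellular qHTS used chicken DT40 cells lacking endogenous Tdp1 but carrying stably transfected human TDP1. Compounds were applied without camptothecin, and cell growth kinetics were judged by ATP-dependent luminescence after ≥48 hr.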
Numbers stand for hits; 0 = inactive; ? = inconclusive; - = not tested or not shown; ! = not confirmed by another sample. In the library only some 16% were active in any assay of this set; here they are far more common. Unless noted, the call rests on the fitted dose curve; in most records, active means well fitted curve in the direction sought with a large enough effect; inconclusive means small, poorly fitted or top-dose-only effect, or another doubt; inactive means no such curve, though single readings can be large; an effect the other way counts as inactive or inconclusive.

SMILES	miR-21 reporter	uPA generation	DT40 TDP1 CPT	TDP1 block	DT40 TDP1 no CPT
CCCN(CC(=O)Nc1ccccc1OC)C(=O)CSC(=S)N1CCCC1	-	0	?	0	0
Cc1cc(C)n(CCCNC(=O)c2ccco2)n1	-	0	0	0	0
CCN(CC)S(=O)(=O)c1ccc2[nH]cc(C(=O)NCCN3CCCCCC3)c(=O)c2c1	0	0	0	0	0
Cc1c(C(=O)Nc2cccc(F)c2)sc2nc(-c3cc4ccccc4oc3=O)[nH]c(=O)c12	0	-	23µM	0	?
CCOC(=S)SCC(=O)N1CCc2cc(OC)c(OC)cc2C1C1C(=O)CC(C)(C)CC1=O (centres undefined)	0	0	0	0	0
O=C(Nc1nc2ccccc2s1)c1cc(-c2ccco2)nc2ccccc12	0	0	18.4µM	0	18.4µM
O=C1[C@H]2[C@@H](c3ccc(C(F)(F)F)cc3)N[C@]3(CCCN(CC4CCCCC4)C3=O)[C@H]2C(=O)N1Cc1ccccc1	-	-	23µM	-	23µM
Cc1ccc(CNC(=O)c2nn(C)c3c2CS(=O)(=O)c2ccccc2-3)cc1	0	0	16.4µM	0	?
NNC(=O)c1cc(S(=O)(=O)N2CCOCC2)c[nH]1	-	0	0	0	0
Cc1nc(Nc2c(Cl)cccc2Cl)sc1C(=O)Nc1ccccc1	0	0	0	0	0
CCc1noc(C)c1C(=O)OCC(=O)N(CCOC)c1c(N)n(Cc2ccccc2)c(=O)[nH]c1=O	-	0	0	-	0
Cc1ccc(C2=N/C(=C/N3CCOCC3)C(=O)O2)cc1	0	0	0	0	0
CCOc1ccc(N(CC(=O)NCCSCc2ccco2)S(=O)(=O)c2ccc(F)cc2)cc1	0	0	?	0	21µM
COc1ccc(O[C@@H]2O[C@H](COC(C)=O)[C@@H](OC(C)=O)[C@H](OC(C)=O)[C@H]2NC(C)=O)cc1	0	0	0	0	0
O=c1c2c3c(sc2nc2n1CCCCC2)CCC3	0	0	0	0	0
CCOC(=O)C1CCCN(c2cc(C)nc3cc(-c4ccc(F)cc4)nn23)C1 (centres undefined)	0	0	23µM	0	23µM
NC1=NC(=O)/C(=C/c2ccccc2OCC(=O)Nc2ccc(F)cc2)S1	-	0	0	-	0
COc1cc(S(=O)(=O)N(Cc2ccccn2)Cc2ccco2)ccc1-n1cnnn1	0	0	?	0	0
CC1CN(C(=O)Nc2ccc(C(=O)NCCc3ccc(Cl)cc3)cc2)c2ccccc2S1 (centres undefined)	0	-	0	0	?
CCOC(=O)c1ccccc1NC(=S)N1CC(C)CC(C)C1 (centres undefined)	0	0	?	0	?
CCS(=O)(=O)N1CCC(C(=O)N2CCN(Cc3ccccc3)CC2)CC1	0	0	0	0	0
CCOC(=O)C1CCCN(c2cc(C)nc3cc(-c4ccc(Cl)cc4)nn23)C1 (centres undefined)	0	0	?	0	23µM
COc1ccc(C(=O)NCCn2cc(SCc3cc(C)ccc3C)c3ccccc32)cc1	?	-	13µM	0	?
CC1CCCN(C(=O)COC(=O)CSc2ccc(C(N)=O)cc2[N+](=O)[O-])C1 (centres undefined)	-	0	0	0	0
O=C(Nc1ccccc1N1CCN(C(=O)c2ccccc2)CC1)c1cc2ccccc2o1	0	0	?	0	20.6µM
SMILES	miR-21 reporter	uPA generation	DT40 TDP1 CPT	TDP1 block	DT40 TDP1 no CPT
CCCn1c(CCC(=O)Nc2ccccc2OC)nc2cccnc21	0	-	0	0	?
COc1ccccc1/C=C1\N=C(C(C)(C)C)OC1=O	0	0	?	0	?
CCN(CC)c1nc2c(S(=O)(=O)c3ccccc3)nnn2c2ccc(Cl)cc12	0	-	?	0	?
COc1ccc(C2CC(c3ccccc3)=NN2C(=O)c2cccs2)cc1 (centres undefined)	0	-	23µM	0	?
CCc1cccc(NC(=O)CN(c2ccc(C)cc2)S(=O)(=O)c2cccs2)c1	0	-	?	0	16µM
CC(C)CNC(=O)COC(=O)CCC(=O)c1cccs1	0	0	0	0	0
O=C(N[C@H](CO)[C@H](O)c1ccc([N+](=O)[O-])cc1)C(Cl)Cl	-	0	7.5µM!	0	11µM
COc1cccc(CN(C(=O)Cc2c[nH]c3ccccc23)C(C(=O)NC2CCCCC2)c2ccc(C)o2)c1 (centres undefined)	?	0	16µM	0	16µM
O=C(O)COc1ccccc1/C=N/NC(=O)CN1CCN(S(=O)(=O)c2ccc(Br)cc2)CC1	0	0	0	0	0
Cc1cc(C(=O)NCCC2=CCCCC2)c(C)o1	0	-	?	0	18µM
O=C(O)[C@H](Cc1ccccc1)NC(=O)N1CCOCC1	0	0	0	0	0
CCOC(=O)c1c(NC(C)=O)sc2c(OCC(O)CNC(C)(C)C)c(Br)ccc12 (centres undefined)	0	0	?	0	10µM
O=C(COC(=O)c1cc(S(=O)(=O)N2CCOCC2)ccc1O)NCC1CCCO1 (centres undefined)	0	0	0	0	0
CCOc1cc(C(=O)NCc2ccc3c(c2)CCN3C(=O)CC)cc(OCC)c1OCC	0	-	0	0	0
Cc1ccc(C(=O)C2CC2)cc1C	-	0	0	-	0
O=C1[C@H]2[C@@H](c3ccc(F)cc3)N3C(=O)N(c4cccc(Cl)c4)C(=O)[C@@]3(Cc3ccc(Cl)cc3)[C@H]2C(=O)N1C1CCCCC1	0	0	16.4µM	-	?
CCN(CC)CCCNC(=O)CSc1nc2c(c(C(F)(F)F)n1)CCc1ccccc1-2	0	0	?	0	?
O=C(c1nc[nH]c1C(=O)N1CCN(c2ccccc2)CC1)N1CCN(c2ccccc2)CC1	-	0	13µM	0	0
O=S1(=O)N=C(N(CCO)/N=C/c2ccccc2)c2ccccc21	0	0	0	0	?
Cc1c(NC(=O)COc2ncnc3ccccc23)c(=O)n(-c2ccccc2)n1C	0	0	0	0	0
CC(=O)c1ccc(NC(=O)CC2S/C(=N/N=C3CCCCCC3)NC2=O)cc1 (centres undefined)	0	0	0	0	0
CCOC(=O)c1ccc(-c2ccc(/C=C(\C#N)C(=O)NCC3CCCO3)o2)cc1 (centres undefined)	0	0	21µM	0	23µM
CC(C)(C)C(=O)/C=C1\NC(=O)CS1	0	0	0	0	0
COc1ccc(CCN(Cc2ccccn2)C(=S)Nc2ccc(C)cc2)cc1OC	0	0	?	0	?
CN(C)CCNC(=O)c1cccc(-c2cnc3c(NC=O)cc(/C=C/c4ccccc4)cn23)c1	-	-	3.66µM	-	5.17µM
O=C(COC(=O)c1ccc(Br)o1)Nc1ccc2[nH]c(=O)[nH]c2c1	-	0	0	0	?
Nc1ccc(C(=O)N/N=C\c2cc(N=Nc3cccc4ccccc34)ccc2O)cc1	0	0	5.2µM	0	4.6µM
